Only some compounds are listed: those with a hit (about 3% of all), similar ones and a draw of the others.
SENP7 inh: blocks the human protease SENP7; recombinant SENP7, Z-RLRGG-aminoluciferin luminescence, 40 min; inhibition, % at 5 µM; actives 1.5% (n = 330,000); AID 434973;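 active means inhibition above about 50% at the single test dose, limit read from the data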;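 further: plate controls were DMSO with enzyme for no effect and no enzyme buffer wells for full effect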
SENP6 inh: inhibitors of human SENP6 protease; Recombinant SENP6 catalytic domain, aminoluciferin luminescence; Q9GZR1; actives 1.8% (n = 330,000); inhibition, % at 10 µM;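 active means inhibition above about 50% at the single tested dose, limit read from the data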;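 further: plate controls were DMSO wells with enzyme for no effect and DMSO wells lacking enzyme for full effect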
Target sequence (Q9GZR1 628-1112 limits assumed): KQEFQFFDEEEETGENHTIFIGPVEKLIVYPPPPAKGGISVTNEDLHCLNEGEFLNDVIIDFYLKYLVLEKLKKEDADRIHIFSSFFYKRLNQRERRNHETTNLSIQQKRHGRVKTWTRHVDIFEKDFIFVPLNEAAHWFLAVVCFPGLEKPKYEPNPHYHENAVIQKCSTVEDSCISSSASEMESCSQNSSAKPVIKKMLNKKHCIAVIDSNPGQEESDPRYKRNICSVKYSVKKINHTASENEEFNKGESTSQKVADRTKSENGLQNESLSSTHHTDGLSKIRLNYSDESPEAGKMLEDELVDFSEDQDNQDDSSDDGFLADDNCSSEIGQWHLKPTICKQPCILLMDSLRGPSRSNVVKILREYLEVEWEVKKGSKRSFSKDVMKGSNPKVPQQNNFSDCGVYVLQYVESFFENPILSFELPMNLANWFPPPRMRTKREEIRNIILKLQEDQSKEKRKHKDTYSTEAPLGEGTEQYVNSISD
PPC-1+TRAIL kill: PPC-1 cancer cell killing with TRAIL present. PPC-1 cells + TRAIL, ATPLite viability luminescence. cell killing (% activity), % at 4 µM or 5 µM. actives 0.41% (n = 220,000);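 active means cell killing above 50% in the first pass at 4 µM, then a duplicate retest at 5 µM averaging 50% or more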;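 further: plate controls were cells with TRAIL plus DMSO for no effect and medium-only wells lacking cells for full effect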
SENP8 block-1: SENP8 (human) protease inhibition; Q96LD8; recombinant SENP8, Nedd8 substrate fluorescence; inhibition, % at 20 µM; actives 0.64% (n = 360,000); AID 602440; in the data active means inhibition mostly above about 40%, no sharp cut-off; inactive means mostly below about 27%
SENP8 block-2: blocks the human protease SENP8; Q96LD8; purified SENP8, Z-RLRGG-aminoluciferin cleavage, luminescence; inhibition, % at 10 µM; actives 1.2% (n = 330,000); AID 2540; in the data active means inhibition above about 50%
C8 TRAIL sens: caspase-8 TRAIL sensitization; inhibition (viability loss, TRAIL sensitization), % at 10 µM; actives 1% (n = 360,000); AID 624354; NB7+C8 cells + TRAIL, ATPlite viability luminescence;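 active means compounds causing at least 50% loss of cell viability in the single-dose screen, relative to plate controls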
Numbers without * were called inactive; i = inactive; x = not tested or not shown.

SMILES	SENP7 inh	SENP6 inh	PPC-1+TRAIL kill	SENP8 block-1	SENP8 block-2	C8 TRAIL sens
COc1ccc(C(=O)COC(=O)c2cccnc2SC)cc1	71*	27	-2	3	29	1
CC1CCCCN1S(=O)(=O)c1ccc(C(=O)N(CCCN(C)C)c2nc3ccc(Br)cc3s2)cc1 (stereo unspecified)	1	0	x	5	-6	55*
O=C(N/N=C/c1cccnc1)c1ccc2c(c1)OCO2	-4	-27	x	11	5	50*
O=S(=O)(Nc1ccc(O)c2ccccc12)c1ccc(Br)cc1	33	62*	x	x	22	x
O=C(Nc1ccccc1C(=O)NC1CC1)c1ccccc1F	12	9	x	6	-1	-4
Nc1c(N(CCC2=CCCCC2)C(=O)COc2ccc(F)cc2)c(=O)[nH]c(=O)n1Cc1ccccc1	6	3	x	2	5	73*
C=CCNC(=O)c1cc(Cl)cc(Cl)c1	-2	-18	-4	8	-4	1
CCCC(=O)N1CCN(c2ccc(NC(=O)c3ccc([N+](=O)[O-])o3)cc2Cl)CC1	x	x	36	-416	x	59*
Cc1cc(C)c(C#N)c(SCC(=O)c2ccccc2)n1	11	-9	11	17	-1	4
COc1cc2nc(N3CCNCC3)nc(N)c2cc1OC	-5	-7	23	-283	-7	53*
COc1ccc(Cn2c(SCc3ccccc3C)nc3cc(OC)c(OC)cc3c2=N)cc1	3	3	8	-1	-5	86*
O=C(/C=C/c1ccc(Cl)cc1)NC(=S)Nc1ccccc1C(=O)O	9	-10	-5	-2	5	-42
CCOc1ccc(N2CC(C(=O)Nc3ccccc3N3CCCC3)CC2=O)cc1 (stereo unspecified)	4	3	x	6	-1	18
CCOC(=O)c1c(NC(=O)c2cc(-c3cccc(O)c3)on2)sc(C(C)=O)c1C	-10	1	-4	-31	-3	41
N#Cc1nc(Nc2cccc(Cl)c2)c2ncn(C3CCCC3)c2n1	49	27	x	i	3	52*
O=C(O)c1cc(N2C(=O)CCC2=O)ccc1Cl	5	3	x	26	4	24
O=C(Nc1ccc(Cl)c(Cl)c1)C1=Cc2ccccc2OC1	-14	3	-14	-66	-11	-3
O=C(Nc1nnc(-c2ccccn2)o1)c1ccc(Br)cc1	63*	77*	9	2	57*	-3
COc1cc(/C=C2/C(=O)N(c3ccc(Br)cc3)N=C2C)cc(OC)c1OC	20	20	x	49*	-9	-2
O=C(CCNc1ccc(F)c(Cl)c1)c1ccco1	-17	-22	9	-3	-14	19
C=C(C)[C@@H]1C2=CC(C(=O)OC)=C(C[C@H](C(=C)C)[C@H]3O[C@H]3C3=C[C@H]1OC3=O)O2	x	x	x	36	x	77*
Cc1ccc(OCCN2CCC2(C)C(=O)Nc2ccc3c(c2)OCO3)cc1 (stereo unspecified)	x	x	x	18	x	-9
C[C@@H]1CN([C@@H](C)CO)C(=O)CCCn2nncc2CO[C@@H]1CN(C)S(=O)(=O)c1cccc(C#N)c1	x	x	x	6	x	-9
COc1ccc(/C=N/Nc2ccc(C(=O)O)cc2)c(OC)c1OC	21	-7	x	-197	7	-1
COc1ccc(CS(=O)(=O)/C(Cl)=C(/Cl)C(=O)Nc2ccc(OC)nc2)cc1	3	-3	16	14	1	90*
SMILES	SENP7 inh	SENP6 inh	PPC-1+TRAIL kill	SENP8 block-1	SENP8 block-2	C8 TRAIL sens
O=C(CN1CCN(S(=O)(=O)c2ccc(Cl)c(Cl)c2)CC1)N1CCCC1	-1	-2	x	9	4	-14
COc1ccc2[nH]c3c(c2c1)CCN1C(=O)C(CC(=O)NCc2ccc(OC)c(OC)c2)C[C@H](C(=O)N2CCCCC2)[C@@]31CCc1ccccc1 (stereo partly specified)	1	x	x	4	x	8
O=S(=O)(O)c1cc(O)c(N=Nc2ccc(O)cc2O)c2ccccc12	x	x	x	12	x	18
O/N=C/Cc1[nH]c2ccccc2c1-c1ccccc1	-11	-14	x	16	-9	-6
CC(=O)Nc1c(Cl)cc2c(c1Cl)Cc1cc(C#N)ccc1-2	x	x	x	-190	x	-5
CCN(CC)CCNc1cccc2sc3ccccc3c(=O)c12	x	x	x	44*	x	22

Screens deposited in PubChem by Sanford-Burnham Center for Chemical Genomics.
